Test results published in PubChem BioAssay AID1416 (The Scripps Research Institute Molecular Screening Center, 2008).
Out of some 220,000 compounds screened, about 370 (0.17%) were called active. The list comes from a sample in which actives are over-represented; it also holds similar structures and randomly drawn compounds. Unmarked numbers belong to inactive results.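 The calls were made as follows: active = inhibition above the mean inhibition of all tested compounds plus 3 SD, set separately per screening campaign (cut at about 2.9% in these data); inactive = the rest.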

What follows are molecules tested against Eukaryotic translation initiation factor 2-alpha kinase 3 (Homo sapiens) (UniProt Q9NZJ5) (assay: block of dimerizer-induced PERK translation repression, primary screen, PERK inhibitor project, CHO PERK-DD cells, SEAP luminescence, HTS (AID 1416;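 also: PERK kinase domain activated by AP20187 dimerizer at 100 nM; 0% = DMSO with dimerizer and 100% = rapamycin at 8.4 µM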)). Conditions: CHO PERK-DD fusion, SEAP luminescence translation reporter; at 5.6 µM; stronger effect = higher value.
Chain of Eukaryotic translation initiation factor 2-alpha kinase 3 (Homo sapiens) (Q9NZJ5 whole entry, looked up, the tested form may be a part): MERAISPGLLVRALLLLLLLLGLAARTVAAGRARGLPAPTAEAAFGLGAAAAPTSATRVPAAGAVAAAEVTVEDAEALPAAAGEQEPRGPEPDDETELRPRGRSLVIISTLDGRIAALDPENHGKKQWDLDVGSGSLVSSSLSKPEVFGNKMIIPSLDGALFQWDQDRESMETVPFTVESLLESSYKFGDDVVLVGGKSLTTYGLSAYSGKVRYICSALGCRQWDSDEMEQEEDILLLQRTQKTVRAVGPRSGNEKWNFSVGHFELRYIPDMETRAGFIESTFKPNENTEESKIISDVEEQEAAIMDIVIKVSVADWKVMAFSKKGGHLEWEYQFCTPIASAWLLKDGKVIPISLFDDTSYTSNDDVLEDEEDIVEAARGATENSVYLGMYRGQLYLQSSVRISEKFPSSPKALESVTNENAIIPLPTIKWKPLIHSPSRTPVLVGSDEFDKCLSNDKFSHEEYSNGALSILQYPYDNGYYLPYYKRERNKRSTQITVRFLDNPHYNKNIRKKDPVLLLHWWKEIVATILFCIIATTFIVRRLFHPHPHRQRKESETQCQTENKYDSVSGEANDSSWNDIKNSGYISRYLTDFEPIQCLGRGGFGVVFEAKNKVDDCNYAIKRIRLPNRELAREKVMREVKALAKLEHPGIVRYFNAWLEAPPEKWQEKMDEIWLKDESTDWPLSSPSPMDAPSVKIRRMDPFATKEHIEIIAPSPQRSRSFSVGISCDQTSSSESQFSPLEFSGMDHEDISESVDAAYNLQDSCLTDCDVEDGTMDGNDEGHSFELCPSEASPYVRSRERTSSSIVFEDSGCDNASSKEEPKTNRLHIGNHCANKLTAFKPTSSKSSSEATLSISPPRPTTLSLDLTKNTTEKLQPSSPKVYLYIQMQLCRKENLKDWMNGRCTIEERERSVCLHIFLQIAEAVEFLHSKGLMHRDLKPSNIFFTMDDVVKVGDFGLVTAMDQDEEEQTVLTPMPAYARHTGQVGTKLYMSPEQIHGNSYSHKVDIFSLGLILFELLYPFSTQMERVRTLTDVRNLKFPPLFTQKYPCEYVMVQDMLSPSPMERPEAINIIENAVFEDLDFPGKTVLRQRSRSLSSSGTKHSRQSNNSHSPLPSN
Molecule COc1ccc(C(F)(F)F)cc1N/C=C\c1nnnn1-c1ccc(C)cc1 has an inhibition of 1.24%. COc1ccccc1CN(C)C(=O)C1(c2ccc(Cl)cc2)CC1 was tested, and the inhibition was 0.49%. In the case of CC(=O)NCc1ccc(S(=O)(=O)NC2CCN(Cc3ccccc3)CC2)cc1, the inhibition is reported as 1.04%. With Cc1noc(C)c1C(=O)OCC(=O)N1CCN(S(=O)(=O)c2ccc3ccccc3c2)CC1 the inhibition was 1.94%. CC(NS(=O)(=O)c1ccccc1)c1n[nH]c(=S)n1-c1ccccc1 (stereo not drawn) was tested, and the inhibition was 3.52% (active). COc1cc(C(=O)N2CCN(C/C=C/c3ccccc3)CC2)cc(OC)c1C was tested, and the inhibition was -0.57%. CSc1ccccc1C(=O)NCc1ccccc1 was tested, and the inhibition was 1.84%. In the case of Cc1ccc(NNC(=O)C2CCC2)cc1C, the inhibition is reported as 0.43%. OCCN1CCN(C(=S)c2ccc(-c3ccccc3)cc2)CC1 showed an inhibition of 0.18%. In the case of Cc1ccoc1C(=O)Nc1cccc(Oc2ccccc2)c1, the inhibition is reported as -1%. Molecule COc1ccc(Oc2c(Cl)cnn(-c3ccccc3)c2=O)cc1 has an inhibition of 0.39%. C=CCSc1nc(N)cc(=O)[nH]1 was tested, and the inhibition was 2.99% (active). N#CC1=C(N)N(c2ccc(F)cc2)C(=O)C1 gave an inhibition of 0.76%. For CC(CO)(CO)NC(=O)c1ccc(=O)[nH]n1, the inhibition was 1.5%. C[C@H](NC(=O)NCCc1ccccc1)C(=O)O gave an inhibition of 1.63%. In the case of O=[N+]([O-])c1ccc2c(c1)C(N1CCOCC1)/C(=C/C1(O)CCCCC1)O2 (stereo not drawn), the inhibition is reported as -1.29%. COc1ccc(CC(NC(C)=O)C(=O)NC2CCN(C(=O)c3ccc(OC)c(OC)c3)CC2)cc1OC (stereo not drawn) showed an inhibition of 0.49%. COc1ccccc1Cn1c(C)nnc1-c1cnn(C)c1N gave an inhibition of 0.89%. For CN1CCN(c2ccc(NC(=O)c3ccc4c(c3)[nH]c(=O)n4Cc3ccc(F)cc3)cc2)CC1, the inhibition was 0.51%. N#Cc1c(NC(=O)c2ccc(N3CCOCC3)c([N+](=O)[O-])c2)sc2c1CCCC2 was tested, and the inhibition was 0.19%. COc1ccc2[nH]c(=S)cc(C)c2c1 was tested, and the inhibition was 3.26% (active). Molecule COc1ccc(N2C(=O)C(Cc3ccccc3)NC2=S)cc1 (stereo not drawn) has an inhibition of 0.37%. Molecule COCc1c(C(=O)OCc2c(C)noc2C)oc2ccccc12 has an inhibition of 1.59%. Molecule C#CCNC(=O)C1=C[C@@H](c2ccccc2)[C@H](CCCO)[C@@H](OCC)O1 has an inhibition of 0.82%. O=C(CC1Nc2ccccc2NC1=O)Nc1ccccc1NC(=O)CC1Nc2ccccc2NC1=O (stereo not drawn) gave an inhibition of 0.97%. COc1ccc2[nH]c3ccc(OC)cc3c2c1 was tested, and the inhibition was -0.09%. O=C(c1cccc(S(=O)(=O)N2CCCC2)c1)N(Cc1ccco1)C1CCS(=O)(=O)C1 (stereo not drawn) was tested, and the inhibition was 0.31%. For CCOC(=O)c1ccc(NC(=O)c2cc(=O)[nH]c3ccccc23)cc1, the inhibition was 0.84%. O=C(O)CC1(CC(=O)Nc2cccc(C(F)(F)F)c2)CCCC1 showed an inhibition of 1.02%. Work on COc1ccc(C2c3c(C)nn(-c4ccccc4)c3NC(=O)N2c2ccccc2)cc1 (stereo not drawn) yielded an inhibition of -0.38%. CCOCCn1c(-c2ccccc2)nc2ccccc21 was tested, and the inhibition was -1.39%. Molecule Cc1ccccc1C1=N/C(=C/c2cccnc2)C(=O)O1 has an inhibition of 0.44%. CCOC(=O)CN1C(=O)N[C@@H](c2ccc(Br)cc2)C(C(C)=O)=C1C was tested, and the inhibition was 0.08%. In the case of CCC(C)OC(=O)C(C)Oc1ccc(-c2ccccc2)cc1 (stereo not drawn), the inhibition is reported as -0.27%. For COc1ccc(CN2CCCC(CNC(=O)c3ccc(F)cc3)C2)cc1OC (stereo not drawn), the inhibition was 0.78%. CN(C)S(=O)(=O)N1CCN(c2ccc([N+](=O)[O-])cc2)CC1 gave an inhibition of 0.53%. With CC(=O)Nc1ccccc1NC(=O)c1cc(C)cc(C)c1 the inhibition was 0.02%. Cc1nnc(SCC(=O)Nn2cnnc2)s1 gave an inhibition of 0.16%. In the case of CSc1sc(C(=O)NC(=O)NCc2cccnc2)c(C)c1-c1ccon1, the inhibition is reported as -0.78%. Work on CC(=O)N1CCN(S(=O)(=O)c2ccc(C)c([N+](=O)[O-])c2)C1C(C)C (stereo not drawn) yielded an inhibition of 0.34%. With S=c1[nH]nc(COc2ccccc2)n1-c1ccccc1 the inhibition was 0.99%. CCOC(=O)Cc1cc(=O)[nH]c(=O)[nH]1 gave an inhibition of 1.51%. In the case of O=C(Nc1ccc(Cl)cc1)OCc1cc(-c2ccccc2)on1, the inhibition is reported as 0.13%. O=[N+]([O-])c1ccc2c(c1)C(O)n1nc(-c3ccccc3)nc1S2 (stereo not drawn) gave an inhibition of 1.41%. Cc1ccc2cc(/C=N/NC(=O)[C@@H]3CCCN3)c(Cl)nc2c1 showed an inhibition of -0.87%. Work on O=S(=O)(Nc1ncccn1)c1ccc(NS(=O)(=O)c2cccc(Cl)c2Cl)cc1 yielded an inhibition of 0.64%. Molecule O=C1COc2ccc(C(=O)COC(=O)c3cccnc3Cl)cc2N1 has an inhibition of 0.94%. CCOCCCNC(=O)C(=O)NCCCOCC gave an inhibition of 0.9%. Work on COc1ccc2[nH]c(=O)c(CNc3ccc(C)c(C)c3)cc2c1 yielded an inhibition of 0.88%. With COC(=O)[C@H](C)NC(=O)Nc1ccc(OC(F)(F)F)cc1 the inhibition was -0.1%. Molecule Cc1ccc(C2Nc3ccccc3C(=O)N2CCN2CCNC2=O)cc1 (stereo not drawn) has an inhibition of 0.32%. With O=C1CCC(=O)N1c1ccc(NCCc2ccccc2F)c([N+](=O)[O-])c1 the inhibition was -0.58%. For c1nc(COc2nsnc2N2CCOCC2)cs1, the inhibition was 0.89%. In the case of Cc1ccc(Oc2cnn(-c3ccccc3)c(=O)c2Br)cc1, the inhibition is reported as 2.99% (active). COc1ccc(-n2c(C)nc3c(cnn3-c3ccccc3)c2=O)cc1 showed an inhibition of -0.16%. CC(C)CNC(=O)C(=O)Nc1ccc(N(C)C)cc1 was tested, and the inhibition was 0.89%. COc1ccc(-n2c(C)nn(CC3CC3)c2=O)cc1 showed an inhibition of 0.52%. Work on O=C(O)/C=C\C(=O)Nc1ccc(OCc2ccccc2)cc1 yielded an inhibition of 1.09%. CC(=O)NC(Cc1ccc(F)c(F)c1)C(=O)NC1CCN(C(=O)c2ccc(C)cc2)CC1 (stereo not drawn) was tested, and the inhibition was 0.06%. For Cc1cc(NC(=O)COC(=O)COc2ccc(Cl)cc2C)c([N+](=O)[O-])cc1C, the inhibition was 0.97%. In the case of O=C1C=CC(=O)N1c1ccc(N2CCCCC2)cc1, the inhibition is reported as 3.21% (active). For CC(=O)c1ccc(NC(=O)CSC(=S)N2CCCC2)cc1, the inhibition was -0.15%. With CCN1CCN(C(=O)CCN2C(=O)c3ccccc3C2=O)CC1 the inhibition was 1.42%. Cc1ccc2cc(C)c(N3CCC(C)CC3)nc2c1 was tested, and the inhibition was 1.08%. CC(=O)c1ccc2c(c1)OCCOCCOc1ccc(C(C)=O)cc1OCCOCCO2 gave an inhibition of -1%. With CCc1cc(CNC(=O)CC2C(=O)NCCN2CC2CCCCC2)on1 (stereo not drawn) the inhibition was -0.53%. Work on CCCCc1nnc(NC(=O)CSc2nc(N)cc(=O)[nH]2)s1 yielded an inhibition of 0.08%. CC1CN(C2CCN(C(=O)COc3ccccc3)CC2)CC(C)O1 (stereo not drawn) showed an inhibition of 0.89%. In the case of Cn1nccc1NS(=O)(=O)c1ccc(F)cc1, the inhibition is reported as 0.14%. Molecule COc1ccccc1-n1c(-c2cc(-c3ccco3)[nH]n2)n[nH]c1=S has an inhibition of 1.16%. For CS(=O)(=O)N(CC(=O)Nc1ccc(F)cc1F)c1cccc([N+](=O)[O-])c1, the inhibition was 1.41%. O=C(CCNc1n[nH]c(=O)[nH]c1=O)N/N=C\c1ccc(Br)cc1 was tested, and the inhibition was 1.9%. CCCn1nnnc1NC(=O)COc1ccc(Cl)cc1C showed an inhibition of -0.15%. O=c1[nH][nH]c(=O)c2cc(N3CCCC3)ccc12 gave an inhibition of 0.69%. O=C(Nc1ccccc1)O/N=C1/CCCc2occc21 was tested, and the inhibition was 0.48%. With N#Cc1c(NCCO)ccc([N+](=O)[O-])c1NCCO the inhibition was 3.54% (active). For CCOC(=O)Cn1c(SC)nc2sc3c(c2c1=O)CC(C)(C)OC3, the inhibition was 0.18%. CC(C)N1CCC(=NNc2ccc([N+](=O)[O-])cc2S(=O)(=O)N2CCOCC2)CC1 showed an inhibition of 1%. Work on CCn1nc(C)c(CN2CCN(Cc3ccc(OC)c(C)c3C)C(CCO)C2)c1C (stereo not drawn) yielded an inhibition of -0.31%. In the case of C=C(C)CSc1nnc(-c2ccc(C)cc2)n1N, the inhibition is reported as 0.46%. CSc1ccc(NC(=O)/C=C/C(=O)O)cc1 showed an inhibition of 0.87%. Work on Cc1ccc(Cl)c(NC(=O)CN(C)CC(=O)Nc2ccc(F)c(F)c2F)c1Cl yielded an inhibition of 0.24%. Work on O=C1c2ccccc2C(=O)c2c1cccc2N1CCN(CCO)CC1 yielded an inhibition of -0.7%. For CC(=O)NC1=NN(C(C)=O)C(C)(c2ccc(C)cc2)S1 (stereo not drawn), the inhibition was 0.26%. For C=CCSc1nc2ccccc2[nH]1, the inhibition was -0.36%. In the case of CCOC(=O)C1=C(C)N=C2c3ccccc3C(=O)C2C1c1ccc(Br)cc1 (stereo not drawn), the inhibition is reported as 0.04%. For CC(C)N(C(=O)CSc1nc(COc2ccccc2)nc2ccccc12)C(C)C, the inhibition was 0.48%. Work on O=C(Cn1cnc2ccccc21)N/N=C/c1ccco1 yielded an inhibition of -0.07%. In the case of COCCNC(=O)CN(C(=O)CCC(=O)Nc1cc(C)on1)c1ccc(C)cc1C, the inhibition is reported as 3.05% (active). With COc1cccc(-c2ccc(C#N)c(SCC(=O)NCCc3ccc(Cl)cc3)n2)c1 the inhibition was 1.75%. For NC(=O)Cc1ccc2sc(-c3ccccc3)nc2c1, the inhibition was 0%. For Cc1cccc(N2CCN(c3ccc(NC(=O)/C=C\C(=O)O)cc3)CC2)c1, the inhibition was 0.1%. With Cc1ccccc1-n1nc(C)c2cc(C(=O)NC3CC3)sc21 the inhibition was -1.39%. Work on COCCNC(=S)N1CCC(NC(=O)C23CC4CC(CC(C4)C2)C3)CC1 yielded an inhibition of -0.41%. CCC1(C)Cc2c(sc3nc(SC)[nH]c(=O)c23)CO1 (stereo not drawn) was tested, and the inhibition was -0.25%. In the case of O=C(O)CCCC(=O)Nc1ccccc1-n1ccnc1, the inhibition is reported as 3.15% (active). For CCOc1ccc(/C=N/NC(=O)CSc2ccccn2)cc1O, the inhibition was -0.92%. In the case of O=C(CN1CCc2ccccc21)NC(c1ccccc1)c1ccccc1, the inhibition is reported as -0.59%.
